# Reference: PubChem BioAssay (Tox21)
# “And” between values parts separate entries of the source, which are not always exact repeats. Equal values may be shown once. Where a structure was tested more than once in an assay, its records may differ in their call. The source made the active and inactive calls. Where a call stands in place of a potency, no number is given. Unless noted, calls follow the shape of the dose curve; as a rule, active = well fitted curve in the direction sought with a large enough effect in the repeat runs; inconclusive = weak or mixed curves; inactive = no such curve, though single readings can be large; an effect the other way counts as inactive or inconclusive.
# Tests used:
# [1] = qHTS assay to identify small molecule antagonists of the glucocorticoid receptor (GR) signaling pathway - cell viability counter screen (AID 720693); also: nearly all actives have a fitted effect of over 55% in size
# [2] = qHTS assay for identifying genotoxic compounds that show differential cytotoxicity against isogenic chicken DT40 cell lines with known DNA damage response pathways - wild type cell line (AID 743012); also: nearly all actives have a fitted effect of over 60% in size; also: potency is read from the fitted curve at half-maximal effect
# Outline: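 Cytotoxicity in repair-proficient parental chicken DT40 cells serves as the comparator for Rad54/Ku70- and Rev3-deficient lines. Cells were exposed to compounds for 40 h at 37 C/5% CO2, and ATP-based luminescence (CellTiter-Glo) measured viability.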
# [3] = qHTS assay for identifying genotoxic compounds that show differential cytotoxicity against isogenic chicken DT40 cell lines with known DNA damage response pathways - Rev3 mutant cell line (AID 743014); also: nearly all actives have a fitted effect of over 55% in size; also: potency is read from the fitted curve at half-maximal effect
# [4] = qHTS assay for identifying genotoxic compounds that show differential cytotoxicity against isogenic chicken DT40 cell lines with known DNA damage response pathways - Rad54/Ku70 mutant cell line (AID 743015); also: nearly all actives have a fitted effect of over 60% in size; also: potency is read from the fitted curve at half-maximal effect
# [5] = qHTS assay to identify small molecule antagonists of the androgen receptor (AR) signaling pathway - cell viability counter screen (AID 743033; also: nearly all actives have a fitted effect of over 45% in size)
# [6] = qHTS assay to identify small molecule antagonists of the androgen receptor (AR) signaling pathway using the MDA cell line - cell viability counter screen (AID 743041; also: nearly all actives have a fitted effect of over 45% in size)
# Outline: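 Compound exposure lasted 16 h at 37C in MDA-kb2 AR-luc cells stimulated with R1881. Protease-based CellTiter-Fluor reagent was applied for the final 30 min and fluorescence measured.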
# [7] = qHTS assay to identify small molecule antagonists of the thyroid receptor (TR) signaling pathway - cell viability counter screen (AID 743064); also: nearly all actives have a fitted effect of over 50% in size; also: potency is read from the fitted curve at half-maximal effect
# Outline: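 Fluorescence from CellTiter-Fluor, added after 23.5 h exposure at 37 °C, reported viability of GH3.TRE-Luc cells co-treated with compound and 1 nM T3. Measured in the same wells as the luciferase TR readout.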
# [8] = qHTS assay to identify small molecule antagonists of the thyroid receptor (TR) signaling pathway (AID 743065); also: series mostly up to about 70 µM; nearly all actives have a fitted effect of over 55% in size
# Outline: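 GH3.TRE-Luc rat pituitary cells (two TREs driving luciferase) were dosed with compound, then stimulated with 1 nM T3 (final) for 23.5 h at 37 C. ONE-Glo luminescence was the read-out, with CellTiter-Fluor fluorescence as the cytotoxicity counter-screen.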
# [9] = system: thyroid hormone receptor (rat, GH3 cells); experiment: qHTS assay to identify small molecule agonists of the thyroid receptor (TR) signaling pathway (AID 743066; calls by dose curve; also: potency is read from the fitted curve at half-maximal effect)
# [10] = qHTS assay to identify small molecule antagonists of the estrogen receptor alpha (ER-alpha) signaling pathway - cell viability counter screen (AID 743074; calls by dose curve; also: nearly all actives have a fitted effect of over 45% in size)
# [11] = qHTS assay to identify small molecule antagonists of the estrogen receptor alpha (ER-alpha) signaling pathway using the BG1 cell line - cell viability counter screen (AID 743081);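 also: compound given together with 17beta-estradiol as the ER stimulus; series mostly up to about 70 µM; nearly all actives have a fitted effect of over 45% in size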
# Aromatase (Homo sapiens) = Aromatase (Homo sapiens) (UniProt P11511); experiment: qHTS assay to identify aromatase inhibitors (AID 743083); also: series mostly up to about 70 µM; nearly all actives have a fitted effect of over 55% in size
# Sequence of Aromatase (Homo sapiens) (P11511 whole entry, looked up): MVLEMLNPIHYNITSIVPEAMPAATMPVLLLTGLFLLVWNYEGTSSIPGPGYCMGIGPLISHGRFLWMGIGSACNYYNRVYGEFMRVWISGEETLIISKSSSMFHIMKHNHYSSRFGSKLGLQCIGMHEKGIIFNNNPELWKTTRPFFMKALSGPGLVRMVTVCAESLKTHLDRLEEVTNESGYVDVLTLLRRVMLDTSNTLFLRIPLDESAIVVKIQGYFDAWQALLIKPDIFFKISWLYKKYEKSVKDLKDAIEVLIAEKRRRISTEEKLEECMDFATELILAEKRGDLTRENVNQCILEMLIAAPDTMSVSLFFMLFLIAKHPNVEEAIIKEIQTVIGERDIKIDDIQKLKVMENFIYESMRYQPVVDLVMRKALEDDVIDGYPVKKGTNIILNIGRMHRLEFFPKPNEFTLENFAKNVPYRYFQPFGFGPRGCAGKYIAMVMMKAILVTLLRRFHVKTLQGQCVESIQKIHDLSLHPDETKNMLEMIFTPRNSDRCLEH
# [12] = molecular target: Estrogen receptor (Homo sapiens) (UniProt P03372); experiment: qHTS assay to identify small molecule antagonists of the estrogen receptor alpha (ER-alpha) signaling pathway (AID 743069; active = well fitted curve in the direction sought with a large enough effect in the signal ratio in the repeat runs, not every such curve was filed as active; inconclusive = weak or mixed curves, or effect the other way; inactive = no such curve, though single readings can be large or run the other way; the % refers to the signal ratio; also: potency is read from the fitted curve at half-maximal effect)
# Sequence of Estrogen receptor (Homo sapiens) (P03372 whole entry, looked up): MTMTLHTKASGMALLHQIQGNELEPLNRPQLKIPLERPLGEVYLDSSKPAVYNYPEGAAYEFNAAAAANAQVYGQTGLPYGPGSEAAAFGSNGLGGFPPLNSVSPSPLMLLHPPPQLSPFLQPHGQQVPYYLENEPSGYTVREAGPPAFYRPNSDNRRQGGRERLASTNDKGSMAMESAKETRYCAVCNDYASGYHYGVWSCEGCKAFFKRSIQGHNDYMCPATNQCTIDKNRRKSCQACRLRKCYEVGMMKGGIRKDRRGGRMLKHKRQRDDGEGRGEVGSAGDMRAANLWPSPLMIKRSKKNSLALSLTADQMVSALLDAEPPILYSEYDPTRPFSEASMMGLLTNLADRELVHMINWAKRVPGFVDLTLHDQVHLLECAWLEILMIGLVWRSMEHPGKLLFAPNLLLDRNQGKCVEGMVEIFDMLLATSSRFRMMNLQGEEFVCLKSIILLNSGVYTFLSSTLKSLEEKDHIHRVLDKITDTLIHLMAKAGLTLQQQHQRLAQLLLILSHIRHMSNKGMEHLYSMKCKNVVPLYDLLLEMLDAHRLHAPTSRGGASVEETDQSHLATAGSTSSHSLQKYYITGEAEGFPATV
# Outline: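 In this cell-based reporter format, GripTite HEK293 cells harbouring ER-alpha-UAS-bla were grown overnight with 2% charcoal-stripped FBS, dosed with DMSO-dissolved compounds, then challenged with 17beta-estradiol. After 18 hr at 37C, beta-lactamase activity was detected by FRET fluorescence.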
# [13] = molecular target: Estrogen receptor (Homo sapiens) (UniProt P03372); experiment: qHTS assay to identify small molecule agonists of the estrogen receptor alpha (ER-alpha) signaling pathway (AID 743075; calls by dose curve)
# [14] = molecular target: Estrogen receptor (Homo sapiens) (UniProt P03372); experiment: qHTS assay to identify small molecule agonists of the estrogen receptor alpha (ER-alpha) signaling pathway using the BG1 cell line (AID 743079); also: nearly all actives have a fitted effect of over 20% in size
# [15] = qHTS assay to identify small molecule antagonists of the estrogen receptor alpha (ER-alpha) signaling pathway using the BG1 cell line (AID 743080; calls by dose curve;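 also: BG1 cells stimulated with 17beta-estradiol alongside compound; series mostly up to about 70 µM; nearly all actives have a fitted effect of over 25% in size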)
# Outline: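 BG1-Luc-4E2 cells (endogenous full-length ER-alpha, stable 4×ERE-luciferase) were starved 5 days in phenol-red-free medium with 10% charcoal-stripped FBS, plated 24 h, then given compound plus 17beta-estradiol for 21.5 h at 37 C; ONE-Glo luminescence read after 30 min.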
Compound,Potency [1],Potency [2],Potency [3],Potency [4],outcome [5],outcome [6],Potency [7],Potency [8],Potency [9],outcome [10],outcome [11],Potency (Aromatase (Homo sapiens)),Potency [12],outcome [13],Potency [14],outcome [15]
Nc1ccc(N)cc1,inactive,54.7 µM (active),19.4 µM (active) and 54.5 µM (active),26.6 µM (active) and 21.8 µM (active),inactive,inactive,inactive and 30.8 µM (active),inactive,inactive,inactive,inactive,inactive,–,–,–,–
CNC(=O)O/N=C/C(C)(C)SC,inactive,inactive,inactive,inactive,inactive,inactive,inactive,inactive,inactive,inactive,inactive,inactive,inactive,inactive,inactive,inactive
OCc1ccco1,inactive,inactive,inactive,inactive,inactive,inactive,inactive,inactive,inactive,inactive,inactive,inactive,inactive,inactive,inactive,inactive
CN1C(=O)CCS(=O)(=O)C1c1ccc(Cl)cc1 (stereo not drawn),inactive,inactive,inactive,inactive,inactive,inactive,inactive,inactive,inactive,inactive,inactive,inactive,–,–,–,–
CN(C)C(=O)Nc1cccc(C(F)(F)F)c1,inactive,inactive,inactive,inactive,inactive,inactive,inactive,inactive,inactive,inactive,inactive,inactive,–,–,–,–
O=C(O)C(Br)Br,inactive,inactive,inactive,inactive,inactive,inactive,inactive,inactive,inactive,inactive,inactive,inactive,inactive,inactive,inactive,inactive
Cc1ccc(N=C=O)cc1N=C=O,inactive,inactive,inactive,62.7 µM (active) and inactive,inactive,inactive,inactive,inactive,inactive,inactive,inactive,inactive,–,–,–,–
CNCC(O)c1ccc(O)cc1 (stereo not drawn),inactive,inactive,inactive,inactive,inactive,inactive,inactive,inactive,inactive,inactive,inactive,inactive,inactive,inactive,inactive,inactive
Oc1c(Br)cc(Br)cc1Br,inactive,inactive,inactive,inactive,inactive,inactive,inactive,inactive,inactive,inactive,inactive,inactive,inactive and 61.8 µM [inconclusive] (active),inactive,inactive,inactive
CNc1cnn(-c2cccc(C(F)(F)F)c2)c(=O)c1Cl,inactive,inactive,inactive and 61.1 µM (active),inactive,inactive,inactive,inactive,inactive,inactive,inactive,inactive,inactive,–,–,–,–
Cl[C@H]1OCCO[C@@H]1Cl,inactive,inactive,inactive,inactive,inactive,inactive,inactive,inactive,inactive,inactive,inactive,inactive,–,–,–,–
[N-]=[N+]=CC(=O)OC[C@H](N)C(=O)O,inactive,inactive,inactive,inactive,inactive,inactive,inactive,inactive,inactive,inactive,inactive,–,–,–,–,–
Nc1nc(N)nc(NC2CC2)n1,inactive,inactive,inactive,inactive and 61.1 µM (active),inactive,inactive,inactive,inactive,inactive,inactive,inactive,inactive,–,–,–,–
Cc1cccc(C)c1N,inactive,inactive,inactive,inactive,inactive,inactive,–,inactive,inactive,inactive,inactive,inactive,inactive,inactive,inactive,inactive
O=P1(NCCCl)OCCCN1CCCl (stereo not drawn),inactive,inactive,inactive,inactive,inactive,inactive,inactive,inactive,inactive,inactive,inactive,inactive,–,–,–,–
CN(C)NC(=O)CCC(=O)O,inactive,–,–,–,inactive,inactive,inactive,inactive,inactive,inactive,inactive,inactive,–,–,–,–
COc1cc(-c2ccc(N)c(OC)c2)ccc1N,inactive,68.6 µM (active) and 16.4 µM (active),14.7 µM (active),–,inactive,inactive,inactive and 52 µM (active),–,inactive,inactive,inactive,inactive,–,–,–,–
C=CC(=O)OCC(CC)CCCC (stereo not drawn),inactive,–,–,–,inactive,inactive,inactive,inactive,inactive,inactive,inactive,inactive,–,–,–,–
CCCCCCCCCCCCCCCCCC(=O)O,inactive,inactive,60.7 µM (active) and inactive,inactive,inactive,inactive,inactive,–,–,inactive,inactive,–,–,–,–,–
Cc1ccc(N)cc1,inactive,inactive,inactive,inactive,inactive,inactive,inactive,inactive,inactive and 77 µM (active),inactive,inactive,inactive,–,–,–,–
Cc1ccccc1N,inactive,inactive,inactive,inactive,inactive,inactive,inactive,inactive,inactive,inactive,inactive,inactive,–,–,–,–
